Assay results as given in PubChem BioAssay.
Calls of active or inactive are those of the source.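 Rule for the calls, unless noted: active = visual image review flags a hit and inhibition of aggregation exceeds 20%; inconclusive = visual hit but inhibition at or below 20%; inactive = no hit on visual image review.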

Assay: inhibitors of TNFa-induced NFkB p65 translocation, primary screen, imaging, HUVEC, MLSMR starter and 10KST1 sets (AID 438;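 active = inhibition above 20% together with a positive visual image hit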;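 note: compound added about 3h40 before a 20 min TNFalpha stimulation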;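 for inhibition: signal is the nuclear over cytoplasmic p65 intensity ratio per well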)
Details: HUVEC TNFa-induced p65 nuclear translocation; cell count: measured here: nuclei count (cytotoxicity indicator), at 2.08 µM; inhibition: at 2 µM, stronger effect = higher value, 0% TNFa-plus-vehicle, 100% no-TNFa wells

| Compound | cell count | inhibition |
| --- | --- | --- |
| Cc1[nH]c(C(=O)N2CCCCC2)c(C)c1C(=O)NC1CCCCC1 | 425 | 0.5% (inactive) |
| COc1ccc(OC)c(CNC(=O)COc2cc(=O)n(C)c3ccccc23)c1 | 367 | 4.3% (inactive) |
| CCc1nnc(NC(=O)C2CC(=O)N(Cc3ccco3)C2)s1 (stereo unspecified) | 428 | 7.3% (inactive) |
| Oc1cccc(C=NCc2ccccc2)c1O | 332 | -2.5% (inactive) |
| COc1ccc(-c2noc(CCCC(=O)O)n2)cc1 | 696 | -7.8% (inactive) |
| CC(C)c1nnc(NC(=O)c2cnccn2)s1 | 425 | -0.5% (inactive) |
| Cc1cc(=O)n2nc(N3CCCC(C(=O)N4CCN(C)CC4)C3)sc2n1 (stereo unspecified) | 465 | -0.8% (inactive) |
| O=S(=O)(Cc1ccccc1)N1CCCCCC1 | 451 | 5.2% (inactive) |
| Cc1[nH]nc2c1C1(C(=O)N(Cc3ccc(Cl)cc3)c3ccccc31)C(C#N)=C(N)O2 (stereo unspecified) | 358 | 1.4% (inactive) |
| C=CCn1c(COc2ccccc2)nnc1SCC(=O)C(C)(C)C | 733 | 0.9% (inactive) |
| Nn1c(SCC(=O)Nc2ccc(F)cc2)nnc1-c1cccnc1 | 74 | 55.5% (active) |
| Cc1ccc(S(=O)(=O)N2CCOCC2)cc1C(=O)Nc1nc(-c2cccnc2)cs1 | 294 | 10.3% (inactive) |
| C=CCN(C(=O)CNS(=O)(=O)c1ccccc1)C(C(=O)NCCOC)c1ccncc1 (stereo unspecified) | 543 | -18.3% (inactive) |
| O=C(CCn1c(=S)[nH]c2cc3c(cc2c1=O)OCO3)N1CCN(C2CCCCC2)CC1 | 473 | 4.3% (inactive) |
| CC(C)OC(=O)CN1C(=O)C(C)(C)Oc2ccc(C(=O)NC3CC3)cc21 | 537 | -6.7% (inactive) |
| C/C(N)=C(/C#N)C(=O)COC(=O)c1cc(C)n(-c2ccc(F)cc2)c1C | 717 | 10.2% (inactive) |
| O=C(Nc1cccc(F)c1)C1C2C=CC3(CN(CCCN4CCOCC4)C(=O)C13)O2 (stereo unspecified) | 661 | -5.5% (inactive) |
| CCOc1ccc2nc(SCC(=O)N3CCCCCC3)c(C#N)cc2c1 | 611 | 9.1% (inactive) |
| CCOC(=O)N(C)c1ccc(C(O)(C(F)(F)F)C(F)(F)F)cc1 | 601 | -8.6% (inactive) |
| CCOC(=O)c1sc(NC(=O)CSc2nnc3c4ccccc4n(CC)c3n2)nc1C | 478 | 1.6% (inactive) |

| Compound | cell count | inhibition |
| --- | --- | --- |
| COc1cc(CN(C)CC(=O)c2[nH]c(C)c(C(C)=O)c2C)ccc1OC(F)F | 443 | 1.6% (inactive) |
| CCCCn1c(SCC(=O)N2CC(=O)Nc3ccccc32)nnc1-c1ccoc1C | 494 | -7.7% (inactive) |
| CCOC(=O)c1ccc(N=c2sc(C(=O)OC)cc(=O)n2Cc2ccco2)cc1 | 514 | -8% (inactive) |
| CCOC(=O)CN(C(=O)CSc1nnc(-c2ccncc2)n1CCCN(C)C)c1ccccc1 | 570 | -11.3% (inactive) |
| CCOC(=O)N1CCN(c2c(NCCN(C)Cc3ccccc3)c(=O)c2=O)CC1 | 578 | -2% (inactive) |
| Clc1cccc(N2CCN(Cc3nc(-c4ccccc4)no3)CC2)c1 | 716 | -1.1% (inactive) |
| COc1ccccc1CN1CC(C(=O)NCc2cccnc2)CC1=O (stereo unspecified) | 536 | -8% (inactive) |
| COc1cccc(C2C(C(N)=O)=C(C)Nc3nc(-c4ccccc4Cl)nn32)c1 (stereo unspecified) | 804 | -4% (inactive) |
| CCOc1cccc(C(=O)N(Cc2ccco2)C2CCS(=O)(=O)C2)c1 (stereo unspecified) | 609 | 9.6% (inactive) |
| CCOC(=O)N1CCC(NC(=O)c2cc(C(=O)NC3CCCC3)ccc2CO)CC1 | 467 | 0.8% (inactive) |
| COc1ccc(Br)cc1CNC(=O)C1CCCN(S(C)(=O)=O)C1 (stereo unspecified) | 949 | -7.5% (inactive) |
| Cc1nc2c(C(=O)O)cnn2c(C)c1Cc1ccccc1F | 606 | -12.2% (inactive) |
| O=c1[nH]c(N2CCCCC2)nc2c1CCCC2 | 581 | 0.9% (inactive) |
| CC(C)(C)NC(=O)C(c1ccco1)N(C(=O)Cn1nnc(-c2ccc(F)cc2)n1)c1ccccc1F (stereo unspecified) | 562 | 1.2% (inactive) |
| O=C(Nc1ccccc1N1CCOCC1)c1ccc2ccccc2n1 | 589 | -21.6% (inactive) |
| Nc1nc2n(n1)C(c1cccc(Br)c1)CC(c1ccccc1)N2 (stereo unspecified) | 645 | 13.8% (inactive) |
| CCN(C(=O)c1cc(Cl)ccc1OC)c1ccccc1 | 354 | 5.3% (inactive) |
| CC(C)[C@H](NC(=O)OC(C)(C)C)c1nnc(SCc2cccc(F)c2)o1 | 859 | 0% (inactive) |
| CC(=O)NS(=O)(=O)c1ccc(NC(=O)c2ccccc2F)cc1 | 515 | -3.9% (inactive) |

Assay: reduction of polyQ htt aggregates in cells – imaging, exon1htt(103Q)mCFP cells, high-content imaging, primary screen (AID 483);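 note: compound exposure lasted 3 days before fixation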;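 for nuclei count: percent of the per-plate median nuclei count of sample wells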
Details: exon1htt(103Q)mCFP cell line, aggregate imaging, at 2 µM; inhibition of aggregation: stronger effect = higher value; nuclei count: measured here: cell count, toxicity

| Compound | inhibition of aggregation | nuclei count |
| --- | --- | --- |
| Cc1[nH]c(C(=O)N2CCCCC2)c(C)c1C(=O)NC1CCCCC1 | 6.3% (inactive) | 97.4% |
| COc1ccc(OC)c(CNC(=O)COc2cc(=O)n(C)c3ccccc23)c1 | -8.1% (inactive) | 105% |
| CCc1nnc(NC(=O)C2CC(=O)N(Cc3ccco3)C2)s1 (stereo unspecified) | -11.1% (inactive) | 104% |
| Oc1cccc(C=NCc2ccccc2)c1O | 15.5% (inactive) | 102% |
| COc1ccc(-c2noc(CCCC(=O)O)n2)cc1 | -3.1% (inactive) | 125% |
| CC(C)c1nnc(NC(=O)c2cnccn2)s1 | -3.7% (inactive) | 103% |
| Cc1cc(=O)n2nc(N3CCCC(C(=O)N4CCN(C)CC4)C3)sc2n1 (stereo unspecified) | 19.6% (inactive) | 92.4% |
| O=S(=O)(Cc1ccccc1)N1CCCCCC1 | -1% (inactive) | 91% |
| Cc1[nH]nc2c1C1(C(=O)N(Cc3ccc(Cl)cc3)c3ccccc31)C(C#N)=C(N)O2 (stereo unspecified) | -1.1% (inactive) | 101% |
| C=CCn1c(COc2ccccc2)nnc1SCC(=O)C(C)(C)C | -8.3% (inactive) | 102% |
| Nn1c(SCC(=O)Nc2ccc(F)cc2)nnc1-c1cccnc1 | -0.3% (inactive) | 111% |
| Cc1ccc(S(=O)(=O)N2CCOCC2)cc1C(=O)Nc1nc(-c2cccnc2)cs1 | -1.2% (inactive) | 99.3% |
| C=CCN(C(=O)CNS(=O)(=O)c1ccccc1)C(C(=O)NCCOC)c1ccncc1 (stereo unspecified) | 18.4% (inactive) | 93.8% |
| O=C(CCn1c(=S)[nH]c2cc3c(cc2c1=O)OCO3)N1CCN(C2CCCCC2)CC1 | 4.1% (inactive) | 129% |
| CC(C)OC(=O)CN1C(=O)C(C)(C)Oc2ccc(C(=O)NC3CC3)cc21 | 18% (inactive) | 104% |
| C/C(N)=C(/C#N)C(=O)COC(=O)c1cc(C)n(-c2ccc(F)cc2)c1C | 2.4% (inactive) | 116% |
| O=C(Nc1cccc(F)c1)C1C2C=CC3(CN(CCCN4CCOCC4)C(=O)C13)O2 (stereo unspecified) | -27.1% (inactive) | 118% |
| CCOc1ccc2nc(SCC(=O)N3CCCCCC3)c(C#N)cc2c1 | -7.9% (inactive) | 98.1% |
| CCOC(=O)N(C)c1ccc(C(O)(C(F)(F)F)C(F)(F)F)cc1 | -12.5% (inactive) | 105% |
| CCOC(=O)c1sc(NC(=O)CSc2nnc3c4ccccc4n(CC)c3n2)nc1C | 6.7% (inactive) | 106% |

| Compound | inhibition of aggregation | nuclei count |
| --- | --- | --- |
| COc1cc(CN(C)CC(=O)c2[nH]c(C)c(C(C)=O)c2C)ccc1OC(F)F | -11% (inactive) | 95.9% |
| CCCCn1c(SCC(=O)N2CC(=O)Nc3ccccc32)nnc1-c1ccoc1C | 15.6% (inactive) | 114% |
| CCOC(=O)c1ccc(N=c2sc(C(=O)OC)cc(=O)n2Cc2ccco2)cc1 | -5.9% (inactive) | 107% |
| CCOC(=O)CN(C(=O)CSc1nnc(-c2ccncc2)n1CCCN(C)C)c1ccccc1 | 12.2% (inactive) | 89.1% |
| CCOC(=O)N1CCN(c2c(NCCN(C)Cc3ccccc3)c(=O)c2=O)CC1 | 9.3% (inactive) | 105% |
| Clc1cccc(N2CCN(Cc3nc(-c4ccccc4)no3)CC2)c1 | 8.5% (inactive) | 112% |
| COc1ccccc1CN1CC(C(=O)NCc2cccnc2)CC1=O (stereo unspecified) | 4.9% (inactive) | 91.5% |
| COc1cccc(C2C(C(N)=O)=C(C)Nc3nc(-c4ccccc4Cl)nn32)c1 (stereo unspecified) | -14.6% (inactive) | 93.9% |
| CCOc1cccc(C(=O)N(Cc2ccco2)C2CCS(=O)(=O)C2)c1 (stereo unspecified) | 2.4% (inactive) | 107% |
| CCOC(=O)N1CCC(NC(=O)c2cc(C(=O)NC3CCCC3)ccc2CO)CC1 | 14.4% (inactive) | 58.4% |
| COc1ccc(Br)cc1CNC(=O)C1CCCN(S(C)(=O)=O)C1 (stereo unspecified) | -7.3% (inactive) | 114% |
| Cc1nc2c(C(=O)O)cnn2c(C)c1Cc1ccccc1F | 11.2% (inactive) | 77.3% |
| O=c1[nH]c(N2CCCCC2)nc2c1CCCC2 | 5.9% (inactive) | 107% |
| CC(C)(C)NC(=O)C(c1ccco1)N(C(=O)Cn1nnc(-c2ccc(F)cc2)n1)c1ccccc1F (stereo unspecified) | 14.8% (inactive) | 96.5% |
| O=C(Nc1ccccc1N1CCOCC1)c1ccc2ccccc2n1 | -18.1% (inactive) | 92.8% |
| Nc1nc2n(n1)C(c1cccc(Br)c1)CC(c1ccccc1)N2 (stereo unspecified) | -26.4% (inactive) | 114% |
| CCN(C(=O)c1cc(Cl)ccc1OC)c1ccccc1 | -20.6% (inactive) | 100% |
| CC(C)[C@H](NC(=O)OC(C)(C)C)c1nnc(SCc2cccc(F)c2)o1 | 15.1% (inactive) | 101% |
| CC(=O)NS(=O)(=O)c1ccc(NC(=O)c2ccccc2F)cc1 | 23.5% (inactive) | 90.4% |
